Where “and” joins values, the source holds several entries; their conditions need not be identical. Equal entries are not always repeated. Inconclusive results are not listed. Entries that show only a call come without a potency. Calls of active or inactive are those of the source. The call rests on the fitted dose curve; in most records, active means well fitted cell-killing curve with a large enough effect in the repeat runs; inconclusive means weak or mixed curves, or effect the other way; inactive means no such curve, though single readings can be large or run the other way.
assay: qHTS assay for identifying genotoxic compounds that show differential cytotoxicity against isogenic chicken DT40 cell lines with known DNA damage response pathways - wild type cell line (AID 743012); conditions: DT40 wild type chicken cells viability, CellTiter-Glo, 40 h; series mostly up to 68.4 µM; further: nearly all actives have a fitted effect of over 60% in size
Source text: U.S. Tox21 Program National Center for Advancing Translational Sciences [NCATS] NIH Chemical Genomics Center [NCGC] U.S. Environmental Protection Agency [EPA] National Institutes of Environmental Health Sciences [NIEHS] National Toxicology Program [NTP] U.S. Food and Drug Administration [FDA] Tox21 Assay Overview: DNA repair pathways play a critical role in cellular homeostasis by repairing DNA damage induced by endogenous processes and xenobiotics. Isogenic chicken DT40 cell lines deficient in different DNA repair pathways can be used to identify genotoxic compounds and aid in characterizing the nature of the DNA damage induced. Two DNA repair-deficient cell lines with disrupted genes, Rad54/Ku70 or Rev3, were used to screen the Tox21 10K compound library. Possible genotoxicity was based on the presence of a significant increase in cytotoxicity in one or more of the DNA repair-deficient cell lines compared to that observed in the parental DNA repair-proficient cell line. CellTiter Glo viability assay (Promega, Madison, WI) was used to measure cell viability in these cells after compound treatment. This assay includes the data from the wild type cell line.
Tox21 Assay Protocol Summary: 300 DT40 wild type cells in 5 uL/well were dispensed into white, solid-bottom 1536-well plates using a Multidrop Combi (ThermoFisher Scientific, Waltham, MA) dispenser. After the assay plates were incubated at 37 C/5% CO2 for approximately 0.5 hour, 23 nL of compounds dissolved in DMSO, positive controls or DMSO only was transferred into the assay plate by a pintool work station (Kalypsys, San Diego, CA). The assay plates were incubated at 37 C/5% CO2 for 40 hours. After 5 uL per well of CellTiter-Glo reagent was added into each well of the assay plates, the plates were incubated for 30 min at room temperature and the luminescence intensity of the plates was measured using a ViewLux (PerkinElmer, Shelton, CT) plate reader.
Potency means the concentration at half of the fitted maximal effect.

Compound | Potency
Cc1cc(N)c2ccccc2[n+]1CCCCCCCCCC[n+]1c(C)cc(N)c2ccccc21 | 2.54 µM (active)
C=C(Nc1ccc(OCC)cc1)Nc1ccc(OCC)cc1 | 29.8 µM (active) and 23.7 µM (active)
NS(=O)(=O)c1cc(Cl)c(Cl)c(S(N)(=O)=O)c1 | inactive
CC(Cc1ccc(O)c(O)c1)C(C)Cc1ccc(O)c(O)c1 (stereo not given) | 13.7 µM (active)
O=P(O)(O)OP(=O)(O)OP(=O)(O)O | inactive
CCCCCCCCCCCCCC(=O)OCC(COP(=O)([O-])OCC[N+](C)(C)C)OC(=O)CCCCCCCCCCCCC (stereo not given) | inactive
CN1CC[C@H](c2c(O)cc(O)c3c(=O)cc(-c4ccccc4Cl)oc23)[C@H](O)C1 | 0.106 µM (active)
C[C@H](NCCc1ccc(O)cc1)[C@H](O)c1ccc(O)cc1 | inactive
O=C(Cn1cnnn1)N[C@@H]1C(=O)N2C(C(=O)O)=C(CSc3nncs3)CS[C@H]12 | inactive
C=CC1=C(C(=O)O)N2C(=O)[C@@H](NC(=O)/C(=N\O)c3csc(N)n3)[C@H]2SC1 (stereo in doubt) | inactive
CC1CCCC(C)N1NC(=O)c1ccc(Cl)c(S(N)(=O)=O)c1 (stereo not given) | inactive
C[Se]CC[C@H](N)C(=O)O | inactive
CO/N=C(\C(=O)N[C@@H]1C(=O)N2C(C(=O)[O-])=C(C[n+]3cccc4c3CCC4)CS[C@H]12)c1csc(N)n1 | inactive
CCCCCCCC[N+](C)(C)CCCCCCCC | 668 nM (active) and 531 nM (active)
Clc1nc(C(Cl)(Cl)Cl)c(Cl)c(Cl)c1Cl | 21.7 µM (active)
CC(C)CCC[C@@H](C)[C@H]1CC[C@H]2[C@@H]3CC[C@@H]4C[C@H](O)CC[C@]4(C)[C@H]3CC[C@]12C | inactive
CNC(=O)OCc1cccc(COC(=O)NC)n1 | inactive
CC(=O)Nc1ccc(OC(C)=O)cc1 | inactive
C[C@@H]1C[C@H]2[C@@H]3C[C@H](F)C4=CC(=O)C=C[C@]4(C)[C@@]3(Cl)[C@@H](O)C[C@]2(C)[C@H]1C(=O)COC(=O)C(C)(C)C | inactive
CCCOC(=O)c1ccccc1O | inactive

Compound | Potency
O=C(O)Cc1nn(Cc2ccc(Br)cc2F)c(=O)c2ccccc12 | inactive
N[C@H](CO)C(=O)O | inactive
Cc1cn([C@H]2C[C@H](O)[C@@H](CO)O2)c(=O)[nH]c1=O | inactive
N#Cc1nc(Cl)c(Cl)c(Cl)c1Cl | 1.54 µM (active)
CC(C)=CCC/C(C)=C/CC/C(C)=C/CC/C=C(\C)CC/C=C(\C)CCC=C(C)C | inactive
CCN(CC)CCNC(=O)c1ccc(NS(C)(=O)=O)cc1 | inactive
CC1=C(/C=C/C(C)=C/C=C/C(C)=C\C(=O)O)C(C)(C)CCC1 | 61.3 µM (active)
COc1cccc2c1[C@@H]1CN(CCCCn3c(=O)[nH]c4c(sc5ncc(-c6ccccc6)nc54)c3=O)C[C@@H]1CO2 | 13.3 µM (active)
CCOc1ccc([N+](=O)[O-])cc1 | 62 µM (active)
CC[C@@H](C(=O)[C@@H](C)[C@@H](O)[C@H](C)CCc1ccc(C)c(O)c1C(=O)O)[C@H]1O[C@](CC)([C@H]2CC[C@](O)(CC)[C@H](C)O2)C[C@@H]1C | 5.96 µM (active)
CCN(CC)C(=O)[C@]1(c2ccccc2)C[C@@H]1CN | inactive
CCOC(=O)[C@H](CCc1ccccc1)N[C@@H](C)C(=O)N1[C@H](C(=O)O)C[C@H]2CCCC[C@@H]21 | inactive
CCCC(CCC)C(=O)OC1C[C@H]2CC[C@@H](C1)[N+]2(C)C (stereo not given in full) | inactive
SC1CCCCC1 | inactive
CN(C)CCOc1ccc(/C(=C(/CCCl)c2ccccc2)c2ccccc2)cc1 | 11.9 µM (active) and 5.1 µM (active)
Oc1ccc(Cl)cc1C1CCCC1 | 48.6 µM (active)
O=C1c2ccccc2C(=O)C1c1ccc(F)cc1 | inactive
CCOc1cc(CC(=O)N[C@@H](CC(C)C)c2ccccc2N2CCCCC2)ccc1C(=O)O | inactive
O=C1c2c(O)cccc2[C@H]([C@@H]2O[C@H](CO)[C@@H](O)[C@H](O)[C@H]2O)c2cc(CO)cc(O)c21 | inactive
CC(C)=CCC/C(C)=C/CC/C(C)=C/CC/C(C)=C/CC1=C(C)C(=O)c2ccccc2C1=O | 29.8 µM (active) and 10.6 µM (active)

Source: PubChem BioAssay (Tox21)
